In PubChem BioAssay (NCI):
This is part of a sample that, as a whole, favours compounds with a hit. Of some 83,000 tested, about 20% had one in any assay.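 A percent growth of 40 corresponds to 60% growth inhibition; 0 means no net growth; -100 means all cells died. Active threshold: below 10.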 A number with no mark means an inactive call. The source made the active and inactive calls.

system: HCC-2998 colon; test: NCI-60 one-dose screen, 48 h (100 = growth as untreated, 0 = no growth, -100 = all killed); conditions: 10 µM unless noted

Row | SMILES | growth
1 | CC1CC2Oc3ccc(Cl)cc3C(=O)N2O1 (stereo unspecified) | 97.5%
2 | COc1cccc(C(=O)NCCNc2cc(-c3cn(-c4ccccc4)nc3-c3cccc(OC)c3)ccn2)c1 | 63.9%
3 | CN(C)c1ccc(-c2ccc3[nH]c(=O)nc(-c4ccccc4)c3c2)cn1 | 66.3%
4 | CCN(CC)CCCCCCNc1cc(OC)c(Cl)c2cccnc12 | 82.1%
5 | NC(=N\N=C/c1ccccc1[N+](=O)[O-])/C(N)=N\N=C/c1ccccc1[N+](=O)[O-] | 108%
6 | C[n+]1cc2cc(C(N)=O)[nH]c3c(=N)c(Cl)c(N)c1c23 | 65.5%
7 | COc1ccc(C2=Nc3c(N)ncnc3NC(c3ccc4c(c3)OCO4)C2)cc1 (stereo unspecified) | -6.86% (active)
8 | CCN(CC)CCN1C(=O)c2c(c(C)c3c(oc4cc(O)ccc43)c2C)C1=O | 92%
9 | O=C(Nc1ccccc1Cl)Oc1ccc(-c2ccccc2)cc1 | 119%
10 | O=C1/C(=C/c2ccc(F)cc2)C=C(c2ccccc2)N1CCc1ccccc1 | 85%
11 | Cc1cc(Cl)ccc1Nc1nc(C(F)(F)F)ccc1C(=O)N/N=C/c1ccc(N(C)C)cc1 | -37.3% (active)
12 | CCN1CCN(c2cc(C)nc(NCc3cc(Nc4ccnc5cc(Cl)ccc45)ccc3F)n2)CC1 | 28%
13 | CCN(CC)CCN1CC(O)=C(c2nc(-c3ccc(Cl)cc3)cs2)C1=N | -70.7% (active)
14 | CC(=O)n1c(-c2ccc(Cl)cc2)nc2c(c1=O)C(c1ccc(Cl)cc1)c1sc3c(Cl)cccc3c1O2 (stereo unspecified) | -45.4% (active)
15 | CCN(CC)CCn1nc2c3c(cccc3c1=O)-c1ccccc1-2 | 34.7%
16 | Cc1cc(Cl)nc(NCc2cc(Nc3ccnc4cc(Cl)ccc34)ccc2F)n1 | 73.1%
17 | O=C(NCCCNc1cc(-c2cn(-c3ccccc3)nc2-c2cccc(O)c2)ccn1)c1ccccc1 | -26.1% (active)
18 | COc1ccc(-c2cc(-c3cc(OC)ccc3OC)nc(SCC(=O)c3ccccc3)c2C#N)cc1 | 108%
19 | Nc1cc2c3c(cccc3c1)C(=O)N(CCN1CCCC1)C2=O | 44.1%

Row | SMILES | growth
20 | COc1ccc(-c2csc(C3=C(O)CN(CCCN4CCCC4=O)C3=N)n2)cc1OC | 98.3%
21 | CCCCn1c(=O)c2c(nc(NCCc3ccc(O)c(O)c3)n2CCC)n(CCCC)c1=O | 78.8%
22 | N#C/C(=C/C=C/c1cccc(Cl)c1)S(=O)c1ccccc1 (stereo unspecified) | -88.7% (active)
23 | O=C1OC(c2nc3ccccc3s2)=C/C1=C\c1ccc(O)cc1 | 108%
24 | CC/C=C\CCC/C=C1/C(=O)C=C[C@@H]1C/C=C\CCCC(=O)O | 68.2%
25 | CC(=O)C(C)Cc1cc2c(cc1C)C(C)(C)CCC2(C)C (stereo unspecified) | 102%
26 | O=[N+]([O-])c1ccc(C2CC(c3ccccc3)=Nc3ccccc3S2)cc1 (stereo unspecified) | 103%
27 | COc1ccc(-c2nc3c(c(=O)n2C(C)=O)C(c2ccc(Cl)cc2)c2sc4c(Cl)cccc4c2O3)cc1 (stereo unspecified) | -34.5% (active)
28 | FC(F)(F)c1cc(Nc2ccc3cc(OCCCN4CCOCC4)ccc3n2)ccc1Cl | -18.5% (active)
29 | CC(C)CCC[C@@H](C)[C@H]1CC[C@H]2[C@@H](Nc3ccc(O)cc3)CCC[C@]12C | 122%
30 | O=C(N/N=C/c1ccncc1)c1ccc(C(F)(F)F)nc1Nc1cccc(C(F)(F)F)c1 | -40.3% (active)
31 | COC(=O)[C@]12CC[C@@H](C)[C@H](C)[C@@H]1C1=CC[C@@H]3[C@@]4(C)C(C=O)=C[C@@](C)(COC(C)=O)[C@@H]4C(=O)C[C@@]3(C)[C@]1(C)CC2 | 40%
32 | O=C(Nc1ccccc1)Nc1cccc(Oc2nnc(Cl)c3ccccc23)c1 | 52.8%
33 | N#Cc1c(-c2ccccc2)cc(-c2ccc(Nc3nc(Nc4ccc(F)cc4)nc(Nc4ccc(F)cc4)n3)cc2)nc1N | 51.8%
34 | CCn1c(C)nc2cc(C(N)=O)ccc21 | 96.9%
35 | O=C(/C=C/c1ccco1)c1ccc(Nc2nc(Nc3ccc(F)cc3)nc(Nc3ccc(Cl)cc3)n2)cc1 | 54.8%
36 | CC/C=C\C[C@H](O)C/C=C1/C(=O)C=C[C@@H]1C/C=C\CCCC(=O)OC | -78.4% (active)
37 | N#Cc1c(-c2cccc(Cl)c2)cc(-c2cccc(Cl)c2)[nH]c1=O | 82.6%
38 | O=C1CC(N2C(=O)/C(=C/C(Cl)=C\c3ccc([N+](=O)[O-])cc3)SC2=S)C(=O)N1c1ccc(O)cc1 (stereo unspecified) | -81.6% (active)

system: KM12 colon; test: as above; conditions: 10 µM unless noted

Row | SMILES | growth
39 | CC1CC2Oc3ccc(Cl)cc3C(=O)N2O1 (stereo unspecified) | 107%
40 | COc1cccc(C(=O)NCCNc2cc(-c3cn(-c4ccccc4)nc3-c3cccc(OC)c3)ccn2)c1 | 41.5%
41 | CN(C)c1ccc(-c2ccc3[nH]c(=O)nc(-c4ccccc4)c3c2)cn1 | 19.8%
42 | CCN(CC)CCCCCCNc1cc(OC)c(Cl)c2cccnc12 | 76.9%
43 | NC(=N\N=C/c1ccccc1[N+](=O)[O-])/C(N)=N\N=C/c1ccccc1[N+](=O)[O-] | 104%
44 | C[n+]1cc2cc(C(N)=O)[nH]c3c(=N)c(Cl)c(N)c1c23 | 74.5%
45 | COc1ccc(C2=Nc3c(N)ncnc3NC(c3ccc4c(c3)OCO4)C2)cc1 (stereo unspecified) | 95.8%
46 | CCN(CC)CCN1C(=O)c2c(c(C)c3c(oc4cc(O)ccc43)c2C)C1=O | -80.1% (active)
47 | O=C(Nc1ccccc1Cl)Oc1ccc(-c2ccccc2)cc1 | 120%
48 | O=C1/C(=C/c2ccc(F)cc2)C=C(c2ccccc2)N1CCc1ccccc1 | 62.2%
49 | Cc1cc(Cl)ccc1Nc1nc(C(F)(F)F)ccc1C(=O)N/N=C/c1ccc(N(C)C)cc1 | 26.9%
50 | CCN1CCN(c2cc(C)nc(NCc3cc(Nc4ccnc5cc(Cl)ccc45)ccc3F)n2)CC1 | 82.7%
51 | CCN(CC)CCN1CC(O)=C(c2nc(-c3ccc(Cl)cc3)cs2)C1=N | 33.7%
52 | CC(=O)n1c(-c2ccc(Cl)cc2)nc2c(c1=O)C(c1ccc(Cl)cc1)c1sc3c(Cl)cccc3c1O2 (stereo unspecified) | -17.4% (active)
53 | CCN(CC)CCn1nc2c3c(cccc3c1=O)-c1ccccc1-2 | 34%
54 | Cc1cc(Cl)nc(NCc2cc(Nc3ccnc4cc(Cl)ccc34)ccc2F)n1 | 79.9%
55 | O=C(NCCCNc1cc(-c2cn(-c3ccccc3)nc2-c2cccc(O)c2)ccn1)c1ccccc1 | 20.2%
56 | COc1ccc(-c2cc(-c3cc(OC)ccc3OC)nc(SCC(=O)c3ccccc3)c2C#N)cc1 | 96.8%
57 | Nc1cc2c3c(cccc3c1)C(=O)N(CCN1CCCC1)C2=O | 34.7%

Row | SMILES | growth
58 | COc1ccc(-c2csc(C3=C(O)CN(CCCN4CCCC4=O)C3=N)n2)cc1OC | 104%
59 | CCCCn1c(=O)c2c(nc(NCCc3ccc(O)c(O)c3)n2CCC)n(CCCC)c1=O | 61.3%
60 | N#C/C(=C/C=C/c1cccc(Cl)c1)S(=O)c1ccccc1 (stereo unspecified) | -47.7% (active)
61 | O=C1OC(c2nc3ccccc3s2)=C/C1=C\c1ccc(O)cc1 | 95%
62 | CC/C=C\CCC/C=C1/C(=O)C=C[C@@H]1C/C=C\CCCC(=O)O | 32%
63 | CC(=O)C(C)Cc1cc2c(cc1C)C(C)(C)CCC2(C)C (stereo unspecified) | 105%
64 | O=[N+]([O-])c1ccc(C2CC(c3ccccc3)=Nc3ccccc3S2)cc1 (stereo unspecified) | 73.6%
65 | COc1ccc(-c2nc3c(c(=O)n2C(C)=O)C(c2ccc(Cl)cc2)c2sc4c(Cl)cccc4c2O3)cc1 (stereo unspecified) | -8.16% (active)
66 | FC(F)(F)c1cc(Nc2ccc3cc(OCCCN4CCOCC4)ccc3n2)ccc1Cl | 16.7%
67 | CC(C)CCC[C@@H](C)[C@H]1CC[C@H]2[C@@H](Nc3ccc(O)cc3)CCC[C@]12C | 87.9%
68 | O=C(N/N=C/c1ccncc1)c1ccc(C(F)(F)F)nc1Nc1cccc(C(F)(F)F)c1 | 20.9%
69 | COC(=O)[C@]12CC[C@@H](C)[C@H](C)[C@@H]1C1=CC[C@@H]3[C@@]4(C)C(C=O)=C[C@@](C)(COC(C)=O)[C@@H]4C(=O)C[C@@]3(C)[C@]1(C)CC2 | 28.4%
70 | O=C(Nc1ccccc1)Nc1cccc(Oc2nnc(Cl)c3ccccc23)c1 | 43.6%
71 | N#Cc1c(-c2ccccc2)cc(-c2ccc(Nc3nc(Nc4ccc(F)cc4)nc(Nc4ccc(F)cc4)n3)cc2)nc1N | 95.3%
72 | CCn1c(C)nc2cc(C(N)=O)ccc21 | 107%
73 | O=C(/C=C/c1ccco1)c1ccc(Nc2nc(Nc3ccc(F)cc3)nc(Nc3ccc(Cl)cc3)n2)cc1 | 65.2%
74 | CC/C=C\C[C@H](O)C/C=C1/C(=O)C=C[C@@H]1C/C=C\CCCC(=O)OC | -54.3% (active)
75 | N#Cc1c(-c2cccc(Cl)c2)cc(-c2cccc(Cl)c2)[nH]c1=O | 56.1%
76 | O=C1CC(N2C(=O)/C(=C/C(Cl)=C\c3ccc([N+](=O)[O-])cc3)SC2=S)C(=O)N1c1ccc(O)cc1 (stereo unspecified) | -72.4% (active)
